Values joined by “and” are separate entries in the source; they are usually repeats but may differ in a detail not shown here. Equal values may be shown once. Results filed as inconclusive are left out. Active and inactive are the calls of the source. Calls come from the whole dose curve; as a rule, active = well fitted curve in the direction sought with a large enough effect; inconclusive = small, poorly fitted or top-dose-only effect, or another doubt; inactive = no such curve, though single readings can be large or run the other way.
Each molecule was assayed against Lysosomal acid glucosylceramidase (Homo sapiens) (UniProt P04062) (assay: qHTS Assay for Inhibitors and Activators of N370S glucocerebrosidase as a Potential Chaperone Treatment of Gaucher Disease: Primary Screen Confirmation). Conditions: N370S glucocerebrosidase enzyme activity, fluorogenic substrate; series mostly up to 54 µM; activity change, negative = inhibition: at the top concentration.
Sequence of Lysosomal acid glucosylceramidase (Homo sapiens) (P04062 whole entry N409S): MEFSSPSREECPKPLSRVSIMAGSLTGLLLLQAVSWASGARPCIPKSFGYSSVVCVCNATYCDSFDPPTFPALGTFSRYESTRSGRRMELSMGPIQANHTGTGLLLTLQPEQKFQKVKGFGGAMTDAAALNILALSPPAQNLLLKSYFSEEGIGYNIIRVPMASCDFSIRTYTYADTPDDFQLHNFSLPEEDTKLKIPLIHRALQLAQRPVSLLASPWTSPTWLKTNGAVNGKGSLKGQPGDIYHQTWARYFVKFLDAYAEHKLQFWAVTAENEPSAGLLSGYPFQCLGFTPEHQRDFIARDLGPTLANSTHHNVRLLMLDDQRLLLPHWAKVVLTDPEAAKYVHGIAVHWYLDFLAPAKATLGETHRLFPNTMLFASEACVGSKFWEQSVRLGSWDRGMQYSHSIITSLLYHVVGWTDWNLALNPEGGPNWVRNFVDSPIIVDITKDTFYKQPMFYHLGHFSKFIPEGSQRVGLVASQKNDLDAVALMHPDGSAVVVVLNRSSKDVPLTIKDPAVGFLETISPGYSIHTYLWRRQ
From the text: NIH Chemical Genomics Center [NCGC]
NIH Molecular Libraries Probe Production Centers Network [MLPCN]
Assay Submitter (PI): Wei Zheng
Glucocerebrosidase (GC) catalyzes the hydrolysis of beta-glucocerebroside to glucose and ceramide in lysosomes. Mutations in the glucocerebrosidase gene result in Gaucher disease, an autosomal recessive lysosomal storage disorder. Many of the mutations encountered in patients with Gaucher disease are missense alterations that may cause misfolding, decreased stability and/or mistrafficking of this lysosomal protein. […] These inhibitors include iminosugar analogs and three non-iminosugar inhibitors identified from a previous HTS of 62,000 compounds with the wild type recombinant enzyme. However, the enhancement of enzyme activity by the chaperone action of an enzyme inhibitor must be balanced against the direct inhibition of the enzyme. An enzyme activator could also function as a chaperone by binding to the enzyme and helping to correct its misfolding and mistrafficking. While activators for GC have not yet been identified, they may have better therapeutic potential than inhibitors. Therefore the discovery and development of chemical activators may provide a new strategy for the chaperone therapy.
We have optimized a new assay using N370S mutant GC derived from the spleen of a Gaucher patient. […] In addition, the MLPCN compound library has expanded, which increases the chance of finding new and better probes.
NCGC Assay Protocol Summary:
This is a fluorogenic enzyme assay with 4-methylumbelliferyl-beta-D-glucopyranoside as the substrate and N370S glucocerebrosidase from human spleen homogenate as the enzyme preparation. Upon the hydrolysis of this fluorogenic substrate, the resulting product, […] which can be detected by a standard fluorescence plate reader. Data were normalized to the controls for basal activity (without enzyme) and 100% activity (with enzyme). The AC50 values were determined from concentration-response data modeled with the standard Hill equation.
Assay buffer: 50 mM citric acid (titrated with potassium phosphate to pH 5.0), 100 mM potassium chloride, 10 mM sodium chloride, 1 mM magnesium chloride, 0.01% Tween-20.
1536-well assay protocol:
(1) Add 2 ul/well of spleen homogenate (27 ug final)
(2) Add 23 nL compounds in DMSO solution. The final titration was 0.5 nM to 58 uM.
(3) Add 2 ul of substrate (1 mM final)
(4) Incubate at 37C for 40 min.
(5) Add 2 ul stop solution (1M NaOH and 1M Glycine mixture, pH 10)
(6) Detect the assay plate in a ViewLux plate reader (PerkinElmer) with Ex=365 nm and Em=440nm.
Keywords: Glucocerebrosidase, beta-glucosidase, Gaucher Disease, pharmacological chaperone, chaperone therapy, high throughput screening, glucocerebrosidase inhibitor, MLSMR, MLSCN, NIH Roadmap, qHTS and NCGC
Potency is the fitted concentration of half-maximal effect.
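Throughout, for activity change, negative = inhibition: 0% = enzyme with DMSO and -100% = no enzyme basal signal.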

Row | SMILES | Potency | activity change, negative = inhibition
1 | O=S(=O)(c1ccc2c(c1)CCCC2)N1CCN(c2nc(-c3cccs3)nc3ccccc23)CC1 | 0.713 µM (active) | –
2 | S=C(NCCCc1cnc[nH]1)NCCCN(Cc1ccc(Cl)c(Cl)c1)c1ccc(Br)cn1 | 650 nM (active) and 579 nM (active) | –
3 | O=S(=O)(c1ccc(Cl)cc1)N1CCN(c2nc(Nc3cc(Cl)ccc3O)nc3ccccc23)CC1 | 2.59 µM (active) | –
4 | N=c1c2c(-c3ccccc3)c(-c3ccccc3)n(Cc3ccco3)c2ncn1CCCn1ccnc1 | 12.6 µM (active) | –
5 | Cc1cc2[nH]c(=O)c(=O)[nH]c2cc1S(=O)(=O)N1CCN(c2cccc(C)c2C)CC1 | 4.11 µM (active) | –
6 | O=S(=O)(c1ccc(F)cc1)N1CCN(c2nc(-c3ccc(F)cc3)nc3cc(Cl)ccc23)CC1 | – | -2.14% (inactive)
7 | NCCCN(Cc1ccc(Cl)c(Cl)c1)c1ccccn1 | – | -26.1% (inactive)
8 | Clc1ccccc1-c1nccc(NCc2ccccc2)n1 | 8.91 µM (active) | –
9 | COc1ccc(S(=O)(=O)N2CCN(c3nc(-c4cccs4)nc4ccccc34)CC2)cc1 | 0.819 µM (active) | –
10 | O=S(=O)(c1cccc(C(F)(F)F)c1)N1CCN(c2nc(-c3cccs3)nc3ccccc23)CC1 | 6.35 µM (active) | –
11 | O=S(=O)(c1ccc(Cl)cc1)N1CCN(c2nc(-c3ccc(F)cc3)nc3cc(Cl)ccc23)CC1 | – | 1.27% (inactive)
12 | N#C/C(=C\c1c(Oc2ccccc2Cl)nc2ccccn2c1=O)C(=O)NC1CCS(=O)(=O)C1 (stereo not given) | – | 1.08% (inactive)
13 | CCOc1ccccc1NC(=O)CN(c1ccc(C)cc1)S(=O)(=O)c1c(C)noc1C | – | 20.7% (inactive)
14 | CCN1CCN(C(=O)CCN(CC(C)C)c2nc(-c3cccs3)nc3ccccc23)CC1 | 20.2 µM (active) | –
15 | O=S(=O)(Cc1ccccc1)N1CCN(c2nc(-c3cccs3)nc3ccccc23)CC1 | 2.25 µM (active) | –
16 | CN1CCN(CCCNC(=O)c2ccc(/C=C3\Oc4ccccc4N(Cc4ccccc4F)C3=O)cc2)CC1 | – | -18.7% (inactive)
17 | CC(=O)N1CCN(C(=O)c2cc(-c3ccc(Cl)s3)nc3ccccc23)CC1 | – | -3.72% (inactive)
18 | Cc1cccn2c(=O)c3cc(C(=O)NCCc4ccccc4)sc3nc12 | – | 8.55% (inactive)
19 | Cc1ccccc1NC(=O)Nc1ccccn1 | – | 2.43% (inactive)
20 | O=S(=O)(c1ccccc1Cl)N1CCN(c2nc(-c3cccs3)nc3ccccc23)CC1 | 1.16 µM (active) and 259 nM (active) | –

Row | SMILES | Potency | activity change, negative = inhibition
21 | CN(CCN(C)c1nc(-c2cccs2)nc2ccccc12)C(=O)OC(C)(C)C | 5.8 µM (active) | –
22 | CN(CCCc1cnc[nH]1)C(=S)NCCCN(Cc1ccc(Cl)cc1)c1ccc(Br)cn1 | 11.4 µM (active) | –
23 | CS(=O)(=O)N1CCN(c2nc(-c3cccs3)nc3ccccc23)CC1 | 11.4 µM (active) | –
24 | O=S(=O)(c1nccs1)N1CCN(c2nc(-c3cccs3)nc3ccccc23)CC1 | 7.3 µM (active) | –
25 | CCCCN(CCCNC(=S)NCCCc1cnc[nH]1)c1ccc(Br)cn1 | 8.18 µM (active) | –
26 | CC1(C)CCc2cc(S(=O)(=O)N3CCN(c4nc(-c5cccs5)nc5ccccc45)CC3)ccc2O1 | 1.13 µM (active) | –
27 | O=C(NCCCc1cnc[nH]1)NCCCN(Cc1ccc(Cl)c(Cl)c1)c1ccc(Br)cn1 | 1.03 µM (active) | –
28 | Cc1ccc(S(=O)(=O)N2CCN(c3nc(-c4cccs4)cc4ccccc34)CC2)cc1 | 3.26 µM (active) | –
29 | O=S(=O)(c1ccc(F)cc1)N1CCN(c2nc(-c3cccs3)nc3ccccc23)CC1 | 1.27 µM (active) and 713 nM (active) | –
30 | CCN1CCN(c2nc3c(C)cccn3c(=O)c2/C=C(\C#N)C(=O)NCCOC)CC1 | – | 25.1% (inactive)
31 | S=C(NCCCCN(Cc1ccc(Cl)cc1)c1ccc(Br)cn1)NCCCc1cnc[nH]1 | 0.635 µM (active) | –
32 | CCCCNC(=S)NCCCc1cnc[nH]1 | – | -23.1% (inactive)
33 | O=S(=O)(c1cccc(Cl)c1)N1CCN(c2nc(-c3cccs3)nc3ccccc23)CC1 | 1.6 µM (active) and 1.79 µM (active) | –
34 | Oc1cccc(Nc2nc(-c3ccccc3Cl)nc3ccccc23)c1 | 2.06 µM (active) | –
35 | C#CCOCCOCCOCCNc1nc(N2CCN(C(=O)CCCCCCCCCCNC(=O)[C@H](CCCCN)n3cc(CCCC(=O)O)nn3)CC2)nc(N2CCN(C(=O)CCCCCCCCCCNC(=O)[C@H](CCCN=C(N)N)n3cc(C[C@@H](C)CC)nn3)CC2)n1 | 8.19 µM (active) | –
36 | Cc1nc2nc(-c3ccccc3)cn2nc1C | – | 8.02% (inactive)
37 | CC(C)S(=O)(=O)N1CCN(c2nc(-c3cccs3)nc3ccccc23)CC1 | 5.07 µM (active) | –
38 | S=C(NCCCc1cnc[nH]1)NCCCN(Cc1ccc(Cl)cc1)c1ncc(Br)cn1 | 1.79 µM (active) | –
39 | Cc1cc(C)cc(N(CC(=O)Nc2ccc(C)cc2Cl)S(=O)(=O)c2c(C)[nH]c(=O)[nH]c2=O)c1 | 1.63 µM (active) | –
40 | O=C(/C=C/c1ccc(O)cc1)c1ccc(O)cc1O | 11.2 µM (active) | –

Source: PubChem BioAssay AID2590 (National Center for Advancing Translational Sciences (NCATS), 2010)
